Source: PubChem BioAssay (The Scripps Research Institute Molecular Screening Center)
In the library only some 3.5% were active in any assay of this set; here they are far more common.
MITF inh – human MITF inhibition, primary screen. AlphaScreen MITF homodimerization, bead proximity signal. inhibition, % at 2.6 µM. hit rate 0.91% among 650,000. O75030; in the data active = inhibition above about 50%;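 also: 0% = vehicle wells with protein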
FBW7 activator – activators of human E3 ligase FBW7. Q969H0. AlphaScreen FBW7–phospho-cyclin E peptide binding, activator screen. normalized activity (activation), % at 26.1 µM. hit rate 0.13% among 650,000. AID 1259310; in the data active = normalized activity above about 1.9%;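 also: purified mutant Fbw7 with reduced substrate affinity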
TEAD-YAP inh – TEAD-YAP interaction inhibition; hit rate 1.4% among 640,000; inhibition, % at 9.12 µM; HEK-TIYL cells, TEAD-Gal4/YAP UAS-luciferase luminescence; in the data active = inhibition above about 32%;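 also: 0% = median of test compound wells and 100% = reference inhibitor wells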
GPR151 ag – activates the human receptor GPR151; Q8TDV0; PathHunter beta-arrestin GPR151 cells, luminescence; activation, % at 11.2 µM; hit rate 1% among 650,000; AID 1508602; in the data active = activation above about 4.9%;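 also: 0% = median of compound wells and 100% = cells with positive control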
Target sequence (Q8TDV0 whole entry, looked up): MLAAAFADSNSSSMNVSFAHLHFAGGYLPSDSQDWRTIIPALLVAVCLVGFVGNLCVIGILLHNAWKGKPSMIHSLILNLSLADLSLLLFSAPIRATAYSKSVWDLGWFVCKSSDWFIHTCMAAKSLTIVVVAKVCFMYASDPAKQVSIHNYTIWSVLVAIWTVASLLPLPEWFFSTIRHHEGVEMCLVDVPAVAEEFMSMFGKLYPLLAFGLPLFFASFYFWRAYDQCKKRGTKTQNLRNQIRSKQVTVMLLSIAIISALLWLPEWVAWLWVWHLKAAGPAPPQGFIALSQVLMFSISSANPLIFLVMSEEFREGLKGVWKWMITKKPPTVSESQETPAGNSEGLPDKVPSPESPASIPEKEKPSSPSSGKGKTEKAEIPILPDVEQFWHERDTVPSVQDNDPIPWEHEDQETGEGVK
GPR151 confirm – human GPR151 activation, confirmation screen | activation, % at 11.2 µM | 6,700 tested, under 10 active | GPR151 PathHunter beta-arrestin cells, luminescence, 90 min; % of EA-reagent control over plate median | shares compounds with GPR151 ag;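 active = mean percent activation across replicates above the confirmation screen cutoff of 4.91%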
GPR119 ag – activates human GPR119 in a GPR151 counter-screen | shares compounds with GPR151 ag | GPR119 PathHunter beta-arrestin cells, luminescence, 90 min; 0 = compound-well median, 100 = enzyme-acceptor control | activation, % at 11.2 µM | hit rate 0.3% among 6,700;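 active = mean percent activation in the counterscreen above 29.09%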;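 also: counterscreen on off-target GPR119 to flag nonselective hits from the GPR151 activator screen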
Numbers without * were called inactive.

How did CC(C)(C)c1ccc(C(=O)CC2(O)C(=O)Nc3ccc(Br)cc32)cc1 (stereo not given) do in these assays?
MITF inh: 8; FBW7 activator: 0; TEAD-YAP inh: -5; GPR151 ag: -1

Results for Cc1nc2c(C(=O)NCc3ccc(F)cc3)c[nH]n2c(=O)c1Cl ?
MITF inh: 2; FBW7 activator: 0; TEAD-YAP inh: -3; GPR151 ag: 9.6*; GPR151 confirm: 0; GPR119 ag: 5

What do the screens show for `COc1ccc(C(=O)NCCC(c2ccccc2)c2ccccc2)cc1OC`?
MITF inh: 6; FBW7 activator: 0; TEAD-YAP inh: 2; GPR151 ag: 19*; GPR151 confirm: 0; GPR119 ag: -5

What do the screens show for `CCOc1ccc(CN2CCC(C(=O)N3CCN(CC)CC3)CC2)cc1`?
MITF inh: -7; FBW7 activator: 0; TEAD-YAP inh: -2; GPR151 ag: 0

What do the screens show for `O=C(N/C(=C/c1ccc(Cl)cc1)C(=O)N1CCOCC1)c1ccccc1`?
MITF inh: -2; FBW7 activator: 0; TEAD-YAP inh: 3; GPR151 ag: 2

Results for COc1ccc(C23CC4CC(CC(C4)C2)C3)cc1[N+](=O)[O-] ?
MITF inh: 0; FBW7 activator: 0; TEAD-YAP inh: -1; GPR151 ag: 0

What do the screens show for `Nc1ccccc1-c1nnc(N2CCOCC2)s1`?
MITF inh: -4; FBW7 activator: 0; TEAD-YAP inh: -35; GPR151 ag: -7

Results for CCOc1ccccc1NC(=O)C1CCCN(c2c(CC)c(C)nc3ncnn23)C1 (stereo not given) ?
MITF inh: -11; FBW7 activator: 0; TEAD-YAP inh: -1; GPR151 ag: 0

Results for COc1ccc(C(=O)N/C(=C/c2cccc([N+](=O)[O-])c2)C(=O)Nc2cc(Cl)ccc2C)c(Cl)c1 ?
MITF inh: -11; FBW7 activator: 0; TEAD-YAP inh: -8; GPR151 ag: 12*; GPR151 confirm: 0; GPR119 ag: -6

What do the screens show for `CCOC(=O)C1=C(C)N=c2s/c(=C\c3ccc(OCc4cccc5ccccc45)cc3)c(=O)n2C1c1ccccc1` (stereo not given)?
MITF inh: -9; FBW7 activator: 0; TEAD-YAP inh: -18; GPR151 ag: -1

How did Cc1c(C(=O)O)[nH]c2c1C(=O)CC(c1ccccc1Cl)C2 (stereo not given) do in these assays?
MITF inh: -6; FBW7 activator: 0; TEAD-YAP inh: -2; GPR151 ag: -2

Results for Cc1nn(C)c(C)c1-c1nc(NCCO)c2ncn(-c3ccccc3)c2n1 ?
MITF inh: 3; FBW7 activator: 0; TEAD-YAP inh: 29; GPR151 ag: 5.2*; GPR151 confirm: 1; GPR119 ag: -3

How did CC(C)(C)NC(=O)Cn1cc(S(=O)(=O)Cc2ccc(F)cc2)c2ccccc21 do in these assays?
MITF inh: 12; FBW7 activator: 0; TEAD-YAP inh: 5; GPR151 ag: 5.3*; GPR151 confirm: 1; GPR119 ag: 4

Results for O=C(Nc1cccc(-c2nc3ccccc3s2)c1)C12CC3CC(CC(C3)C1)C2 ?
MITF inh: -13; FBW7 activator: 0; TEAD-YAP inh: -5; GPR151 ag: 5.5*; GPR151 confirm: 1; GPR119 ag: 0

How did OCCN1CCN(c2cc(-c3ccncc3)nc(-c3ccccc3)n2)CC1 do in these assays?
MITF inh: -33; FBW7 activator: 0; TEAD-YAP inh: -1; GPR151 ag: 0

Results for CCOC(=O)c1c(NC(=O)CSc2n[nH]c(N)n2)sc(C(C)=O)c1C ?
MITF inh: 6; FBW7 activator: 0; TEAD-YAP inh: -4; GPR151 ag: 13*; GPR151 confirm: 0; GPR119 ag: -3

How did Cc1ccc(NC(=O)CSc2nc3c(c(=O)n2C)SCC3)c(C)c1 do in these assays?
MITF inh: 5; FBW7 activator: 0; TEAD-YAP inh: 25; GPR151 ag: 7.4*; GPR151 confirm: 0; GPR119 ag: 6

How did Cn1cc(-c2ccc3cnc(Nc4ccc(-c5ccc(N6CCOCC6)nc5)cc4)nc3c2Cl)cn1 do in these assays?
MITF inh: 2; FBW7 activator: 0; TEAD-YAP inh: 18; GPR151 ag: 0

How did COc1ccc(C(=O)NCC(=O)OCc2ccc([N+](=O)[O-])cc2)cc1 do in these assays?
MITF inh: 4; FBW7 activator: 0; TEAD-YAP inh: -3; GPR151 ag: 8.1*; GPR151 confirm: 0; GPR119 ag: -1

How did CCn1c(=O)c(C(=O)NNC(=O)c2ccc([N+](=O)[O-])cc2)c(O)c2ccccc21 do in these assays?
MITF inh: 7; FBW7 activator: 0; TEAD-YAP inh: 0; GPR151 ag: 21*; GPR151 confirm: 0; GPR119 ag: -6

Results for CC1=CC(=O)C=C(C)C1=NOC(=O)c1ccc([N+](=O)[O-])cc1 ?
MITF inh: 8; FBW7 activator: 1; TEAD-YAP inh: 5; GPR151 ag: -2

How did COc1cc(SC)ccc1C(=O)OCc1ccc([N+](=O)[O-])cc1 do in these assays?
MITF inh: 13; FBW7 activator: 0; TEAD-YAP inh: 11; GPR151 ag: 0

What do the screens show for `CNC(=O)c1ncccc1Nc1cc(Nc2ccc(C(=O)N(C)C)cc2OC)ncc1C(F)(F)F`?
MITF inh: -4; FBW7 activator: 0; TEAD-YAP inh: -13; GPR151 ag: 0

What do the screens show for `CCc1ccc2c(c1)/C(=C/C(=O)c1cccs1)C(=O)N2`?
MITF inh: -26; FBW7 activator: 0; TEAD-YAP inh: 0; GPR151 ag: 17*; GPR151 confirm: 1; GPR119 ag: -3

What do the screens show for `Nc1ccc(Oc2ccc(Cl)c3ccccc23)c(Cl)c1`?
MITF inh: 4; FBW7 activator: 0; TEAD-YAP inh: 2; GPR151 ag: 11*; GPR151 confirm: 0; GPR119 ag: 7

What do the screens show for `CC1CCN(C(=O)C2=CC(c3cccs3)=NS(=O)(=O)N2C)CC1`?
MITF inh: -6; FBW7 activator: 0; TEAD-YAP inh: 5; GPR151 ag: 5.4*; GPR151 confirm: -1; GPR119 ag: -13

Results for CCC(C)(C)c1ccc(OCCOCCn2cc([N+](=O)[O-])nc2C)c(C(C)(C)CC)c1 ?
MITF inh: -9; FBW7 activator: 0; TEAD-YAP inh: 1; GPR151 ag: 5.6*; GPR151 confirm: 0; GPR119 ag: 6

Results for N#CC1=C(N)Oc2cc(N)ccc2C1c1ccc(C(F)(F)F)cc1 (stereo not given) ?
MITF inh: 10; FBW7 activator: 0; TEAD-YAP inh: 6; GPR151 ag: 0

How did CNC(=O)c1cc(F)ccc1Nc1cc(Nc2ccc(N3CCCC3=O)cc2)ncc1C(F)(F)F do in these assays?
MITF inh: -7; FBW7 activator: 0; TEAD-YAP inh: 32; GPR151 ag: 1

Results for C/C(=N\NC(=O)CSc1ccc(Cl)cc1)c1ccccc1 ?
MITF inh: -2; FBW7 activator: 0; TEAD-YAP inh: -2; GPR151 ag: 0
